Unmarked numbers belong to inactive results.
Tested on: Vero E6 infected with SARS-CoV-2
Assay: inhibition of SARS-CoV-2 cytopathic effect; higher = more antiviral protection, active = above 15
Conditions: 48 h

Compound | inhibition of SARS-CoV-2 cytopathic effect (1 nM) | inhibition of SARS-CoV-2 cytopathic effect (8.33 nM) | inhibition of SARS-CoV-2 cytopathic effect (100 nM) | inhibition of SARS-CoV-2 cytopathic effect (833.33 nM) | inhibition of SARS-CoV-2 cytopathic effect (10000 nM)
O=C1C(CC[S+]([O-])c2ccccc2)C(=O)N(c2ccccc2)N1c1ccccc1 (stereo not given) [sulfinpyrazone] | 1.22% | 1.51% | -0.06% | 0.46% | 0.32%
O=C1c2cccnc2OC[C@@H]2CCCN12 | 0.83% | 1.33% | 0.65% | 0.64% | -2.21%
O=C(NC1CCNCC1)[C@@H]1CC[C@@H]2CN1C(=O)N2OS(=O)(=O)O [relebactam] | 0.07% | 1.87% | 1.26% | -0.84% | -1.06%
COC(=O)[C@@]12OC[C@]34[C@H]([C@@H](O)[C@@H]1O)[C@@]1(C)CC(=O)C(O)=C(C)[C@@H]1C[C@H]3OC(=O)[C@H](OC(=O)/C=C(\C)C(C)C)[C@@H]24 [bruceantin] | 1.48% | 1.92% | 26.8% (active) | 4.61% | -16.1%
O=C(Cc1ccc(-c2ccc(OCCN3CCOCC3)cc2)cn1)NCc1ccccc1 | -1.67% | 0.24% | -3.29% | -1.51% | -1.44%
CC(O)(CS(=O)(=O)c1ccc(F)cc1)C(=O)Nc1ccc(C#N)c(C(F)(F)F)c1 (stereo not given) [bicalutamide] | -2.58% | -1.35% | 0.77% | -0.42% | -0.92%
Nc1nc(N)nc(NC2CC2)n1 [cyromazine] | -2.63% | -0.52% | 2.15% | 2.37% | 0.6%
O=C(N[C@@H]1Cc2ccccc2N(C[C@@H](O)CO)C1=O)c1cc2cc(Cl)sc2[nH]1 | -0.59% | -0.92% | -2.86% | -2.28% | -3.46%
CCC(=O)O[C@H](CC(=O)O)C[N+](C)(C)C [levocarnitine-propionate] | -0.81% | 4.36% | 0.32% | 3.36% | 0.31%
CN1CCN(c2ccc(/C=C(\C#N)c3ccccc3Br)cc2)CC1 | 2.51% | -1.94% | -3.13% | -2.26% | -2.17%
Cc1cn2nc([C@@H]3CCCCN3C(=O)c3cc(Cl)ccc3NS(C)(=O)=O)cc2nc1N1CC[C@H](N)C1 [presatovir] | 2.31% | 0.48% | -1.98% | -1.96% | -4.09%
O=C(O)c1ccccc1O [salicylic-acid] | 1.59% | -5.54% | -2.37% | 0.26% | 1.57%
Cc1ccc2c(-c3ccccc3)nc(=O)n(C(C)C)c2c1 [proquazone] | 0.68% | 0.21% | -1.31% | -2.03% | -0.55%
CCOCOC[C@H](C[C@H](C)C(=O)NO)NC(=O)c1ccc(Oc2ccccc2)cc1 | 4.15% | 13.5% | 5.33% | -3.29% | -6.18%
CCCCNNC(=O)c1ccc(Br)cc1 | 2.76% | 1.2% | 2.26% | 3.31% | -5.28%
COC(=O)N1CC[C@@H]2[C@H]1CCC[C@@]2(O)C#Cc1cccc(C)c1 [mavoglurant] | 0.66% | -0.18% | 2.27% | -1.9% | -0.19%
Cc1c(C)c2c(c(C)c1O)CCC(C)(C)O2 | 0.77% | -0.34% | 2.33% | 4.37% | -5.56%
C=C1C(=O)O[C@@H]2/C=C(\C)CC/C=C(\C)CC[C@@H]12 [costunolide] | -0.97% | -0.24% | -0.99% | 2.87% | 19.3% (active)
N#Cc1ccnc(N2C(=O)CC[C@H]2C(=O)N(c2cncc(F)c2)[C@H](C(=O)NC2CC(F)(F)C2)c2ccccc2Cl)c1 [ivosidenib] | -0.33% | 3.62% | 0.3% | 0.14% | 3.82%
Cc1sc(C)c(C(=O)NC2(c3ccc(C(=O)O)cc3)CC2)c1Cc1ccc(C(F)(F)F)cc1 | -1.32% | -0.56% | -0.49% | -1.38% | 1.12%
